Source: PubChem BioAssay
Many of the other results were omitted from the sample, so hits are more common in it than they were.
NS1 inh: influenza NS1 inhibition; Potency, µM (highest dose often 46.1 µM), inactives show at the highest dose activity, positive = more growth; 270,000 compounds, 0.4% hits; AID 2326; note: potency is the fitted concentration of half-maximal effect; actives are rising curves; nearly all actives have a fitted effect of over 50% in size
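S. cerevisiae expressing influenza A NS1, grown in glucose, washed, then diluted 1:100 into pH 6.0 -URA galactose medium with 23 nl compound. Growth recovery read as OD600; NS1-free strain serves as control.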
TbPYK inhibitor: inhibitors of Trypanosoma brucei pyruvate kinase | 410,000 compounds, 0.12% hits | Potency, µM (highest dose often 76.8 µM), without a hit: top-dose activity, negative = inhibition, hits mostly inhibitors | Q57TT1 | TbPYK enzyme, Kinase-Glo Plus ATP luminescence, 45 min; active = well fitted curve in the direction sought with a large enough effect; inconclusive = small, poorly fitted or top-dose-only effect, or another doubt; inactive = no such curve, though single readings can be large; an effect the other way counts as inactive or inconclusive; note: potency is the fitted concentration of half-maximal effect; % is set by controls: 0 for no effect and ±100 for the full control effect; nearly all actives have a fitted effect of over 50% in size
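T. brucei PYK with substrate was exposed to pin-transferred compounds across a concentration series, then started with 130 uM ADP (final). After 45 min at room temperature, Kinase-Glo Plus luminescence was read, normalized and curve-fitted.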
SARS PLpro yeast: SARS-CoV PLP inhibition in yeast | S. cerevisiae expressing SARS-CoV PLpro, growth rescue | Potency, µM (top dose mostly 32.9 µM), for the others: top-dose activity, positive = growth rescue, actives largely listed as activators | 330,000 compounds, 0.19% hits | AID 485353; note: potency is the fitted concentration of half-maximal effect; 0% is about no effect; nearly all actives have a fitted effect of over 55% in size
CHX counter-1: counter-screen for Shiga toxin inhibitors: cycloheximide protein synthesis inhibition | cell reporter, cycloheximide protein synthesis inhibition counterscreen | max response, % | 300,000 compounds, 12% hits; in the data active = max response mostly above about 13%, no sharp cut-off; inactive = mostly below about 14%; note: read at 38.3 µM for the half of the compounds with a filed dose; 0% is about no effect
Shiga inhibitor: Shiga toxin inhibition; Vero cells, Shiga toxin protein synthesis inhibition reporter; inhibition, % at 38.7 µM; 290,000 compounds, 9.2% hits; in the data active = inhibition mostly above about 28%, no sharp cut-off; inactive = mostly below about 43%; note: 0% is about no effect
LmPK inh: inhibitors of Leishmania mexicana pyruvate kinase. Q27686. purified LmPK, Kinase-Glo ATP luminescence, 1 h. Potency, µM (highest dose often 57.5 µM), without a hit: at the top dose activity change, negative = inhibition, most hits filed as inhibitors. 290,000 compounds, 0.37% hits. AID 1721; active = well fitted curve in the direction sought with a large enough effect; inconclusive = small, poorly fitted or top-dose-only effect, or another doubt; inactive = no such curve, though single readings can be large; an effect the other way counts as inactive or inconclusive; note: potency is the fitted concentration of half-maximal effect; % is set by controls: 0 for no effect and ±100 for the full control effect
Target sequence (Q27686 whole entry, looked up): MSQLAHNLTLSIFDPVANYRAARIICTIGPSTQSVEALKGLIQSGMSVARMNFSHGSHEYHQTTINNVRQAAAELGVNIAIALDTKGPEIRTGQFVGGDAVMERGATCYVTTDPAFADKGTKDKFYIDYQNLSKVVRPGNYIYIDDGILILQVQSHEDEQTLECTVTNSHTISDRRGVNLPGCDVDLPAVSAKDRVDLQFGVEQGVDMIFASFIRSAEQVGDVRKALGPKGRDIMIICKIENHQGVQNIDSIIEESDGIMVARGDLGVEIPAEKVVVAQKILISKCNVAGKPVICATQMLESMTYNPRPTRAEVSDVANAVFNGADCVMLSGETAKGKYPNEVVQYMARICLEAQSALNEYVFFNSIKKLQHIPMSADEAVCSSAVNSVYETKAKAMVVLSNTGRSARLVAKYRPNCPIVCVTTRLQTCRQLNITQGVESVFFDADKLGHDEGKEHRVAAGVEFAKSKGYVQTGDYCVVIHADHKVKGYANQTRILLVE
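qHTS format; LmPK 0.1 nM; substrates PEP 0.5 mM and ADP 0.1 mM. One-hour room-temperature incubation, then coupled luciferase luminescence; 0.5 nM enzyme wells mark activation.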
CHX counter-2: counter-screen for Shiga toxin inhibitors: cycloheximide protein synthesis block | shares compounds with Shiga inhibitor | Cycloheximide counterscreen, protein synthesis reporter, Shiga toxin assay | Potency, µM (doses to about 38.3 µM), for inactives: at the top dose activity (activation), usual class: activators | 510 compounds, 3% hits; note: potency is the fitted concentration of half-maximal effect; 0% is about no effect
* hit, by the source's call; ? = inconclusive; . = not tested or not shown; + = active, no number. Unless noted, calls come from the whole dose curve.

SMILES | NS1 inh | TbPYK inhibitor | SARS PLpro yeast | CHX counter-1 | Shiga inhibitor | LmPK inh | CHX counter-2
CC(C)CC1(C)NC(=O)N(CC(=O)Nc2ccccc2Br)C1=O (stereo unspecified) | . | 2.1% | 0.3% | . | . | . | .
O=C(CNC(=O)c1ccccc1F)Nc1ccc2c(c1)CCC2 | . | 0.3% | -2.4% | . | . | . | .
CSc1cccc(NCc2ccc([N+](=O)[O-])cc2)c1 | 11.5% | -4.1% | -0.3% | 13.0 | 30.0 | 1.2% | .
Nn1c(COc2ccccc2F)nnc1SCC(=O)NC1CC1 | . | 0.6% | 3.0% | . | . | . | .
Cc1cc(C)n2nc(SCC(=O)Nc3ccccc3F)nc2n1 | . | -3.0% | -1.0% | . | . | . | .
COc1ccc(C(=O)C2CC2)cc1 | . | -1.9% | . | . | . | . | .
O=C(NCCc1ccccc1)C1CCCN1S(=O)(=O)c1ccccc1 (stereo unspecified) | . | 0.1% | 3.4% | 8.1 | 21.9* | -0.2% | 4.3%
Cc1cccc(NC(=O)NCCOCCn2c(=O)oc3ccccc32)c1C | . | 0.5% | . | . | . | . | .
N#Cc1c(/N=C/c2cccnc2)sc2c1CCCC2 | -4.8% | 0.0% | -1.0% | -0.9 | 15.0 | -9.5% | .
Cc1cc(C)cc(NC(=O)C(OC(=O)c2ccc([N+](=O)[O-])o2)c2ccccc2)c1 (stereo unspecified) | 19.6% | -3.6% | -13.5% | -1.5 | 30.1* | -2.8% | 0.8%
COc1ccc(Cn2nnnc2C(C(C)C)N(Cc2ccco2)Cc2cccs2)cc1 (stereo unspecified) | 12.5% | 5.8% | -6.2% | 7.5 | 44.3* | 2.8% | 0.4%
Cc1ccccc1C(=O)NN1CCOCC1 | 12.7% | 0.4% | 1.1% | -1.2 | 20.6* | -1.0% | -1.1%
Cc1cc(C)n(-c2nc(SCCN(C)C)c3c4c(sc3n2)COC(C)(C)C4)n1 | 6.3% | -21.1% | -2.7% | -4.3 | 80.5* | -6.0% | -4.9%
O=C(CCN1C(=O)c2ccccc2C1=O)c1ccccc1 | . | 1.0% | . | . | . | . | .
O=C(Cn1c(NCCO)nc2ccccc21)c1ccccc1 | 4.4% | -12.9% | -1.2% | 3.5 | + | 1.6% | -0.1%
COc1ccccc1C1C2C(=O)N(c3ccccc3)C(=O)C2ON1c1ccccc1 (stereo unspecified) | 2.4% | 4.8% | -5.6% | 3.0 | -18.5 | 7.7% | .
CCN(CCn1cccn1)Cc1nc(-c2ccccc2)no1 | -0.7% | -2.6% | -2.0% | 7.4 | 34.5* | -1.0% | 3.8%
Cc1ccc(C)n1-c1ccc(NC(=O)c2ccccc2)cc1 | 6.9% | -5.7% | 8.2% | 7.1 | 32.2* | 3.0% | ?
COC1=CC(=O)OC(c2ccco2)C1 (stereo unspecified) | . | 3.9% | . | . | . | . | .
CCn1c2ccccc2c2cc(NC(=O)c3cccc([N+](=O)[O-])c3)ccc21 | 4.3% | 1.5% | 3.7% | 8.9 | 60.7* | -2.9% | -3.1%
COc1cc(OC)cc(-n2nc(C(=O)N3CC(C)CC(C)C3)c3ccccc3c2=O)c1 (stereo unspecified) | 0.8% | 0.2% | 14.2% | -2.6 | 23.2* | 5.1% | -2.0%
CCOc1cc(N2CCOCC2)c(OCC)cc1NS(=O)(=O)c1ccc2c(c1)CC(=O)N2 | . | -0.8% | . | . | . | . | .
O=C(C[n+]1cc(-c2ccc(Br)cc2)n2c1CCCCC2)c1ccccc1 | . | 2.3% | 1.2% | -3.3 | -12.2 | -0.1% | .
COc1ccc(NC(=O)c2ccc(NC(=O)c3nc4nccc(C)n4n3)cc2)cc1 | . | 0.6% | -1.2% | . | . | . | .
CCCCCCNC(=O)N[C@H](Cc1ccc(O)cc1)C(=O)NCCC[C@H]1CN2C(=NC[C@H]2CCC)N1CC1CCC1 | -51.3% | . | -1.2% | -1.7 | 17.0 | -9.2% | .
Clc1nssc1=Nc1ccc(Br)cc1 | . | ? | -19.6% | 11.2 | 59.0* | 1.9% | 4.9%
Cc1nn(C(C)C(=O)NC2CCC(C)CC2)c(=O)c2nn(-c3ccccc3)c(C)c12 (stereo unspecified) | -2.9% | 4.4% | -2.0% | -1.7 | 30.6* | -6.0% | ?
O=C(Nc1ncc2c(n1)-c1ccccc1CC2)c1cccc(Cl)c1 | -47.2% | -1.0% | -22.4% | 2.2 | 33.5* | 2.0% | ?
